Screens (PubChem BioAssay)
HT1080 IDH1KD tx – qHTS for induction of synthetic lethality in tumor cells producing 2HG: qHTS for the HT-1080-IDH1KD cell line | HT-1080 IDH1 knockdown viability, ATP luminescence, 48 h | Potency, µM (doses to about 46.1 µM), most hits filed as cytotoxic | 2% of 360,000 active | AID 686971, 2013
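Cytotoxicity counter-line: IDH1KD HT-1080, 48 h, CellTiter-Glo. Curves classed by r2, magnitude and activity.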
TGFb inhibitor – qHTS for Inhibitors of TGF-b | HepG2 CAGA-GFP TGF-b/SMAD3 reporter, GFP fluorescence, 18 h; TGF-beta stimulated, 500 pg/mL final | Potency, µM (series often up to 46.1 µM), hits mostly inhibitors | 1.2% of 410,000 active | AID 588855, 2011; note: nearly all actives have a fitted effect of over 65% in size
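HEPG2 CAGA-GFP, 1000 cells/well; 2 h settle, 37 C; cpd via pin tool; TGF-b 500 pg/mL final; 18 h, 37 C; GFP imaging ex488/em500-530; %Activity normalised to -TGF-b and +DMSO controls; CRC fit, curve class.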
HT1080NT lethal – qHTS for induction of synthetic lethality in tumor cells producing 2HG: qHTS for the HT-1080-NT fibrosarcoma cell line | HT-1080-NT fibrosarcoma viability, CellTiter-Glo ATP luminescence, 48 h | Potency, µM (doses to about 46.1 µM), usual class: cytotoxic | 1.6% of 360,000 active | AID 686970, 2013;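 note: NT is the 2HG producing partner of a matched IDH1 knockdown line; nearly all actives have a fitted effect of over 55% in size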
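Viability by CellTiter-Glo luminescence after 48 h compound exposure at 37C of HT-1080-NT cells (750/well, RPMI, 5% FBS). % activity scaled between DMSO wells and medium-only wells, then curve-fitted and categorized by curve class.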
DT40 TDP1 CPT – qHTS for Inhibitors of human tyrosyl-DNA phosphodiesterase 1 (TDP1): qHTS in cells in presence of CPT; chicken DT40 Tdp1-/-;hTDP1 cells + 20 nM CPT, ATP luminescence, 48 h; Potency, µM (highest dose often 46.2 µM), actives largely listed as inhibitors; AID 686979, 2013; 12% of 420,000 active; note: nearly all actives have a fitted effect of over 55% in size
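Chicken DT40 Tdp1-/- cells complemented with human TDP1, 400 cells/well, exposed to compounds plus 20 nM camptothecin for at least 48 h at 37 C; viability read as ATP content by CellTiter-Glo luminescence.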
TDP1 cell noCPT – qHTS for Inhibitors of human tyrosyl-DNA phosphodiesterase 1 (TDP1): qHTS in cells in absence of CPT; DT40 Tdp1-/- hTDP1 cells, no CPT, ATP luminescence, 48 h; Potency, µM (series often up to 46.2 µM), usual class: inhibitors; 15% of 420,000 active; note: nearly all actives have a fitted effect of over 55% in size
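Cells were dispensed at 400 per well, compounds added by pin tool, plates incubated ≥48 hr at 37 °C, then CellTiter-Glo added for 30 min at room temperature before luminescence reading. Line: DT40 Tdp1-/- complemented with hTDP1; camptothecin omitted.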
HepG2 viability – qHTS for Inhibitors of TGF-b: Cytotox Counterscreen; HepG2 CAGA-GFP viability, ATP luminescence, 18 h; Potency, µM (top dose mostly 46.1 µM), usual class: cytotoxic; 0.76% of 410,000 active
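CellTiter-Glo luminescence gave cytotoxicity after 18 hours at 37 degrees C. The cells were HepG2 CAGA-GFP in 1% FBS DMEM, stimulated with 500 pg/mL TGF-beta after compound addition. %Activity was normalised to no-cell wells (complete cell-killing) and DMSO (no toxicity), and curves were fitted and classified.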
Each line names hits and unclear results; the compound was inactive in the other large screens. Rows were chosen to be rich in hits. Some 17% of all compounds tested hit in one or more screens of this group. Calls come from the whole dose curve; as a rule, active = well fitted curve in the direction sought with a large enough effect; inconclusive = small, poorly fitted or top-dose-only effect, or another doubt; inactive = no such curve, though single readings can be large; an effect the other way counts as inactive or inconclusive.

c1cc(-c2sc(-c3ccncc3)c(-c3ccncc3)c2-c2ccncc2)ccn1	DT40 TDP1 CPT inconclusive, TDP1 cell noCPT 10µM
CCc1ccc(NC(=O)c2ccc3c(c2)N(Cc2ccc(C)cc2)CCS3)cc1	DT40 TDP1 CPT 15µM, TDP1 cell noCPT inconclusive (no result: HT1080 IDH1KD tx, HT1080NT lethal)
S=c1[nH]nc(CSCCOc2ccccc2)o1	none
O=C(c1cc(S(=O)(=O)N2CCOCC2)c(Cl)cc1Cl)N1CCCC1	none
O=C(NC1CCCC1)c1ccc2c(c1)N(Cc1ccc(F)cc1)CCS2	TGFb inhibitor inconclusive, DT40 TDP1 CPT inconclusive, TDP1 cell noCPT inconclusive
CCOc1ccccc1CN1CCN(Cc2ccc3cc(F)ccc3n2)CC1CCO (stereo not drawn)	DT40 TDP1 CPT inconclusive
CC(C)N1CCc2c(sc(NC(=O)c3ccc(C(=O)c4ccccc4)cc3)c2C(N)=O)C1	HT1080 IDH1KD tx 18µM, TGFb inhibitor inconclusive, HT1080NT lethal 21µM, DT40 TDP1 CPT inconclusive, TDP1 cell noCPT 23µM
N=c1c2c(ncn1CCN1CCOCC1)Oc1ccc3ccccc3c1C2c1ccccc1 (stereo not drawn)	none
CCCCCc1nnc(NC(=O)C2=COCCO2)s1	none
Cc1cc(/C=N/n2cnnc2)c(C)n1-c1ccc(OCc2ccc(Cl)cc2Cl)cc1	TGFb inhibitor 8.91µM, HT1080NT lethal 23.1µM, DT40 TDP1 CPT 7.31µM, TDP1 cell noCPT 5.8µM
CCOc1ccc2nc(N/C(N)=N/C(=S)Nc3cccc(OC)c3)nc(C)c2c1	DT40 TDP1 CPT inconclusive, TDP1 cell noCPT inconclusive
O=C(CCCSc1nnc(SCCCC(=O)c2ccc(F)cc2)s1)c1ccc(F)cc1	DT40 TDP1 CPT 18µM, TDP1 cell noCPT inconclusive
COc1ccc(C(C)(NC(C)=O)c2nc(-c3cccc4cccnc34)cs2)cc1 (stereo not drawn)	DT40 TDP1 CPT 21µM, TDP1 cell noCPT 23µM
O=C1/C(=C/c2ccccc2)CN(C(=O)CCN2CCOCC2)C/C1=C\c1ccccc1	HT1080 IDH1KD tx inconclusive, TGFb inhibitor 2.2µM, HT1080NT lethal inconclusive, DT40 TDP1 CPT 1.6µM, TDP1 cell noCPT 1.8µM, HepG2 viability 16µM
CCCS(=O)(=O)NC(=O)C1(C)CCCN(C(=O)c2ccc(C#N)cc2)C1 (stereo not drawn)	HT1080 IDH1KD tx inconclusive, HT1080NT lethal inconclusive
CCOc1ccc(S(=O)(=O)N(C(=O)c2ccco2)c2cc3sc(=O)oc3c3ccccc23)cc1	TGFb inhibitor inconclusive, HT1080NT lethal inconclusive, DT40 TDP1 CPT 18µM, TDP1 cell noCPT inconclusive
COC(=O)Cn1c(=O)c2c(nc3n2CCN3c2ccc(F)cc2)n(C)c1=O	none (no result: HT1080 IDH1KD tx, HT1080NT lethal)
COCCNC(=O)c1ccc2c3n(nc2c1)-c1ccc(C)cc1CO3	TGFb inhibitor inconclusive, DT40 TDP1 CPT inconclusive, TDP1 cell noCPT inconclusive
CC1CCN(C(=O)CSc2nc3ccccc3nc2Cc2ccccc2)CC1	TGFb inhibitor inconclusive, DT40 TDP1 CPT 14.6µM, TDP1 cell noCPT 10.3µM (no result: HT1080 IDH1KD tx, HT1080NT lethal)
O=C1NCC2=C1C(c1ccc(Br)cc1)Nc1ccccc1N2 (stereo not drawn)	none
Cc1cc2c(cc1S(=O)(=O)CCC(=O)N1CC(C)CC(C)C1)OCC(=O)N2 (stereo not drawn)	none
COc1ccc(/C=N/c2c(-c3ccc(OC)cc3)nc3n2CCS3)cc1	DT40 TDP1 CPT inconclusive, TDP1 cell noCPT 16µM
CCOC(=O)C1(CCCc2ccccc2)CCN(C(=O)Cn2nc(C)nc2C)CC1	DT40 TDP1 CPT 23µM, TDP1 cell noCPT inconclusive
COc1ccc(N2CCN(C(=O)c3nn(C)c4c3CSc3ccccc3-4)CC2)cc1	TGFb inhibitor inconclusive, TDP1 cell noCPT inconclusive (no result: HT1080 IDH1KD tx, HT1080NT lethal)
CC(C)OCCCNC(=O)c1cccc2c1C(=O)c1ccc(Cl)cc1S2(=O)=O	none
O=C(NCC(c1cccnc1)N1CCN(c2ccccc2F)CC1)c1cccc(Cl)c1 (stereo not drawn)	DT40 TDP1 CPT 21µM, TDP1 cell noCPT 16µM
CCOc1cc(C)c(Cl)cc1S(=O)(=O)N(C)C	DT40 TDP1 CPT inconclusive, TDP1 cell noCPT inconclusive
C[C@H]1CN([C@@H](C)CO)C(=O)c2cccc(NC(=O)C3CC3)c2O[C@H]1CN(C)Cc1ccc(C(F)(F)F)cc1	TDP1 cell noCPT inconclusive
CCC(C)Sc1nc2c(c(=O)[nH]c(=O)n2C)n1Cc1ccc(Cl)cc1 (stereo not drawn)	DT40 TDP1 CPT inconclusive, TDP1 cell noCPT inconclusive
Cc1ccc(C(=O)NCC(=O)NCC(=O)OCC(=O)c2ccc(F)cc2)cc1	none
CN1CCN(C(=O)c2cc3ccccc3cc2O)CC1	none
CCN1C(=O)CSC1=Nc1ccc(C(=O)OC)cc1	none
COc1ccc2c(CN3CCN(Cc4ccccc4)CC3)cc(=O)oc2c1	DT40 TDP1 CPT inconclusive, TDP1 cell noCPT 23.1µM
CCOC(=O)NS(=O)(=O)c1ccc(CCNC(=O)c2cc(C)on2)cc1	none
COc1cc2c(cc1OC)C(COc1ccc(F)cc1)N(C(=O)c1cccc(F)c1)CC2 (stereo not drawn)	DT40 TDP1 CPT 16.4µM, TDP1 cell noCPT inconclusive (no result: HT1080 IDH1KD tx, HT1080NT lethal)
COc1ccc(C(=O)c2ccccc2C(=O)c2ccccc2)cc1	DT40 TDP1 CPT inconclusive, TDP1 cell noCPT 16µM
CCCN(CCC)CCNC(=O)c1nn(C)c2c1CS(=O)(=O)c1ccccc1-2	none (no result: HT1080 IDH1KD tx, HT1080NT lethal)
CCCCOC(=O)c1ccc(-c2ccc(/C=N/NC(=S)NCC)o2)cc1	HT1080NT lethal 2.8µM, DT40 TDP1 CPT 5.8µM, TDP1 cell noCPT 7.3µM
O=C(O)CNC(=O)c1nc(-c2ccccc2)n(-c2ccccc2)n1	none
COc1ccc(CN2CCN(Cc3ccc(C(F)(F)F)cc3)CC2)c(OC)c1	TGFb inhibitor inconclusive, DT40 TDP1 CPT 21µM, TDP1 cell noCPT 15µM
COc1ccc(NC(=O)c2cccc(N3CCCS3(=O)=O)c2)c(OC)c1	none (no result: HT1080 IDH1KD tx, HT1080NT lethal)
